“And” between values parts separate entries of the source, which are not always exact repeats. Equal entries are not always repeated. The whole screen tested about 5,500 compounds, of which about 2,000 (36%) were called active. Inconclusive results (about 18%) are left out. No stated cut-off is given here; in the data, active means normalized growth mostly below about 0.91 (no sharp cut-off); inconclusive means no clear call, values can overlap the other calls; inactive means mostly above about 0.92. The list shows a part of the results.
Assay: chemical genetic growth profiling, strain panel (AID 1159580);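 further: tested at 20 µM; growth read once vehicle control cultures reached saturation at 30 °C; 1 = growth at the plate median or of vehicle wells; lower values mean less growth of the strain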
Settings: growth OD

Measured: normalized growth

N[C@@H]1CONC1=O
inactive: S. cerevisiae deletion strains, locus YAL021C, strain ccr4, hits give low values 0.982 | S. cerevisiae deletion strains, locus YAL026C, strain drs2, hits give low values 0.977 | S. cerevisiae deletion strains, locus YAL030W, strain snc1, hits give low values 0.973 | S. cerevisiae deletion strains, locus YBL061C, strain skt5, hits give low values 0.963 | S. cerevisiae deletion strains, locus YBR009C, strain hhf1, hits give low values 1.02 | S. cerevisiae deletion strains, locus YBR021W, strain FUR4, hits give low values 1.01 | S. cerevisiae deletion strains, locus YBR023C, strain chs3, hits give low values 0.975 | S. cerevisiae deletion strains, locus YBR171W, strain sec66, hits give low values 0.974 | S. cerevisiae deletion strains, locus YBR229C, strain ROT2, hits give low values 1.01 | S. cerevisiae deletion strains, locus YBR231C, strain swc5, hits give low values 1.01 | S. cerevisiae deletion strains, locus YBR279W, strain paf1, hits give low values 0.964 | S. cerevisiae deletion strains, locus YCL011C, strain gbp2, hits give low values 0.969 | S. cerevisiae deletion strains, locus YCL016C, strain dcc1, hits give low values 0.953 | S. cerevisiae deletion strains, locus YCL029C, strain bik1, hits give low values 1.01 | S. cerevisiae deletion strains, locus YCL069W, strain vba3, hits give low values 0.98 | S. cerevisiae deletion strains, locus YCR088W, strain abp1, hits give low values 0.981 | S. cerevisiae deletion strains, locus YDL005C, strain med2, hits give low values 0.958 | S. cerevisiae deletion strains, locus YDL035C, strain GPR1, hits give low values 1.03 | S. cerevisiae deletion strains, locus YDL040C, strain nat1, hits give low values 0.971 | S. cerevisiae deletion strains, locus YDL074C, strain BRE1, hits give low values 1.02 | S. cerevisiae deletion strains, locus YDL101C, strain DUN1, hits give low values 1.02 | S. cerevisiae deletion strains, locus YDL185W, strain tfp1, hits give low values 1.02 | S. cerevisiae deletion strains, locus YDL192W, strain arf1, hits give low values 1.01 | S. cerevisiae deletion strains, locus YDR001C, strain nth1, hits give low values 0.986 | S. cerevisiae deletion strains, locus YDR069C, strain doa4, hits give low values 1.01 | S. cerevisiae deletion strains, locus YDR101C, strain arx1, hits give low values 1 | S. cerevisiae deletion strains, locus YDR137W, strain rgp1, hits give low values 1.01 | S. cerevisiae deletion strains, locus YDR159W, strain sac3, hits give low values 0.995 | S. cerevisiae deletion strains, locus YDR162C, strain NBP2, hits give low values 1.03 | S. cerevisiae deletion strains, locus YDR195W, strain ref2 0.983 | S. cerevisiae deletion strains, locus YDR297W, strain sur2, hits give low values 0.993 | S. cerevisiae deletion strains, locus YDR318W, strain mcm21, hits give low values 1.02 | S. cerevisiae deletion strains, locus YDR334W, strain swr1, hits give low values 0.97 | S. cerevisiae deletion strains, locus YDR335W, strain msn5, hits give low values 0.991 | S. cerevisiae deletion strains, locus YDR388W, hits give low values 1.01 | S. cerevisiae deletion strains, locus YDR392W, strain spt3, hits give low values 0.934 | S. cerevisiae deletion strains, locus YDR502C, strain sam2, hits give low values 1.02 | S. cerevisiae deletion strains, locus YEL003W, strain gim4, hits give low values 0.992 | S. cerevisiae deletion strains, locus YEL037C, strain rad23, hits give low values 0.982 | S. cerevisiae deletion strains, locus YEL061C, strain CIN8 (second series), hits give low values 1 | S. cerevisiae deletion strains, locus YEL061C, strain CIN8, hits give low values 1.01 | S. cerevisiae deletion strains, locus YER015W, strain faa2, hits give low values 0.99 | S. cerevisiae deletion strains, locus YER016W, strain bim1, hits give low values 0.946 | S. cerevisiae deletion strains, locus YER110C, hits give low values 1.02 | S. cerevisiae deletion strains, locus YER111C, strain swi4, hits give low values 0.992 | S. cerevisiae deletion strains, locus YER155C, strain BEM2 (second series), hits give low values 1.03 | S. cerevisiae deletion strains, locus YER155C, strain BEM2, hits give low values 0.999 | S. cerevisiae deletion strains, locus YER167W, strain BCK2, hits give low values 1.01 | S. cerevisiae deletion strains, locus YFR010W, strain ubp6, hits give low values 0.997 | S. cerevisiae deletion strains, locus YGL078C, strain dbp3, hits give low values 1.01 | S. cerevisiae deletion strains, locus YGL086W, strain mad1, hits give low values 1.01 | S. cerevisiae deletion strains, locus YGL167C, strain pmr1, hits give low values 0.987 | S. cerevisiae deletion strains, locus YGL173C, strain kem1, hits give low values 0.984 | S. cerevisiae deletion strains, locus YGL227W, strain vid30, hits give low values 0.961 | S. cerevisiae deletion strains, locus YGL240W, strain doc1, hits give low values 1.01 | S. cerevisiae deletion strains, locus YGL248W, strain PDE1, hits give low values 1.01 | S. cerevisiae deletion strains, locus YGL253W, strain hxk2, hits give low values 0.969 | S. cerevisiae deletion strains, locus YGR135W, strain pre9, hits give low values 1.02 | S. cerevisiae deletion strains, locus YGR252W, strain gcn5, hits give low values 1.02 | S. cerevisiae deletion strains, locus YHR013C, strain ard1, hits give low values 0.964 | S. cerevisiae deletion strains, locus YHR027C, strain rpn1, hits give low values 1 | S. cerevisiae deletion strains, locus YHR030C, strain SLT2, hits give low values 1.01 and 1.03 | S. cerevisiae deletion strains, locus YHR079C, strain IRE1 (second series), hits give low values 1.01 | S. cerevisiae deletion strains, locus YHR079C, strain IRE1, hits give low values 1.03 | S. cerevisiae deletion strains, locus YHR094C, strain hxt1, hits give low values 1.01 | S. cerevisiae deletion strains, locus YHR129C, strain ARP1, hits give low values 1.01 | S. cerevisiae deletion strains, locus YHR142W, strain chs7, hits give low values 0.981 | S. cerevisiae deletion strains, locus YHR200W, strain rpn10, hits give low values 1.01 | S. cerevisiae deletion strains, locus YIL066C, strain RNR3, hits give low values 1.03 | S. cerevisiae deletion strains, locus YIL073C, strain SPO22, hits give low values 1.02 | S. cerevisiae deletion strains, locus YIL125W, strain kgd1, hits give low values 1.02 | S. cerevisiae deletion strains, locus YIR030C, strain dcg1, hits give low values 1.04 | S. cerevisiae deletion strains, locus YJL092W, strain hpr5, hits give low values 0.992 | S. cerevisiae deletion strains, locus YJL095W, strain BCK1 (second series), hits give low values 0.975 | S. cerevisiae deletion strains, locus YJL095W, strain BCK1, hits give low values 1.02 and 1.03 | S. cerevisiae deletion strains, locus YJL115W, strain asf1, hits give low values 0.968 | S. cerevisiae deletion strains, locus YJL129C, strain trk1, hits give low values 0.977 | S. cerevisiae deletion strains, locus YJL134W, strain LCB3, hits give low values 1.01 | S. cerevisiae deletion strains, locus YJL154C, strain vps35, hits give low values 0.985 | S. cerevisiae deletion strains, locus YJL164C, strain tpk1, hits give low values 1 | S. cerevisiae deletion strains, locus YJL166W, strain qcr8, hits give low values 0.998 | S. cerevisiae deletion strains, locus YJL168C, strain set2, hits give low values 1.01 | S. cerevisiae deletion strains, locus YJL187C, strain SWE1 (second series), hits give low values 1.05 | S. cerevisiae deletion strains, locus YJR043C, strain POL32, hits give low values 1 | S. cerevisiae deletion strains, locus YJR066W, strain TOR1, hits give low values 0.979 | S. cerevisiae deletion strains, locus YJR075W, strain HOC1, hits give low values 1.02 | S. cerevisiae deletion strains, locus YKL009W, strain mrt4, hits give low values 1.03 | S. cerevisiae deletion strains, locus YKL068W, hits give low values 1.01 | S. cerevisiae deletion strains, locus YKL085W, strain MDH1 (second series), hits give low values 1.05 | S. cerevisiae deletion strains, locus YKL085W, strain MDH1, hits give low values 1.05 | S. cerevisiae deletion strains, locus YKL160W, strain elf1, hits give low values 0.935 | S. cerevisiae deletion strains, locus YKR001C, strain vps1, hits give low values 1.02 | S. cerevisiae deletion strains, locus YKR026C, strain gcn3, hits give low values 0.986 | S. cerevisiae deletion strains, locus YKR091W, strain srl3, hits give low values 0.983 | S. cerevisiae deletion strains, locus YLL001W, strain dnm1, hits give low values 1.01 | S. cerevisiae deletion strains, locus YLL026W, hits give low values 0.983 | S. cerevisiae deletion strains, locus YLL041C, strain sdh2, hits give low values 0.975 | S. cerevisiae deletion strains, locus YLR027C, strain aat2, hits give low values 0.997 | S. cerevisiae deletion strains, locus YLR039C, strain RIC1, hits give low values 0.975 | S. cerevisiae deletion strains, locus YLR058C, strain SHM2, hits give low values 1.02 | S. cerevisiae deletion strains, locus YLR102C, strain apc9, hits give low values 1.01 | S. cerevisiae deletion strains, locus YLR113W, strain HOG1, hits give low values 1.03 | S. cerevisiae deletion strains, locus YLR221C, strain rsa3, hits give low values 1.03 | S. cerevisiae deletion strains, locus YLR258W, strain gsy2, hits give low values 0.97 | S. cerevisiae deletion strains, locus YLR262C, strain YPT6 (second series), hits give low values 1 | S. cerevisiae deletion strains, locus YLR262C, strain YPT6, hits give low values 1.01 | S. cerevisiae deletion strains, locus YLR268W, strain sec22, hits give low values 1.02 | S. cerevisiae deletion strains, locus YLR320W, strain mms22, hits give low values 0.997 | S. cerevisiae deletion strains, locus YLR330W, strain CHS5, hits give low values 1.01 | S. cerevisiae deletion strains, locus YLR342W, strain FKS1 (second series), hits give low values 1.02 | S. cerevisiae deletion strains, locus YLR342W, strain FKS1, hits give low values 0.99 | S. cerevisiae deletion strains, locus YLR357W, strain rsc2, hits give low values 0.948 | S. cerevisiae deletion strains, locus YLR370C, strain arc18, hits give low values 0.968 | S. cerevisiae deletion strains, locus YLR371W, strain rom2, hits give low values 0.998 | S. cerevisiae deletion strains, locus YLR384C, strain iki3, hits give low values 0.991 | S. cerevisiae deletion strains, locus YLR418C, strain cdc73, hits give low values 1.06 | S. cerevisiae deletion strains, locus YML016C, strain PPZ1, hits give low values 1.01 | S. cerevisiae deletion strains, locus YML032C, strain rad52, hits give low values 1.01 | S. cerevisiae deletion strains, locus YML120C, strain ndi1, hits give low values 0.994 | S. cerevisiae deletion strains, locus YML124C, strain tub3, hits give low values 1.02 | S. cerevisiae deletion strains, locus YMR058W, strain fet3, hits give low values 1.03 | S. cerevisiae deletion strains, locus YMR078C, strain ctf18, hits give low values 1.02 | S. cerevisiae deletion strains, locus YMR125W, strain sto1, hits give low values 0.968 | S. cerevisiae deletion strains, locus YMR129W, hits give low values 0.969 | S. cerevisiae deletion strains, locus YMR205C, strain PFK2, hits give low values 0.994 | S. cerevisiae deletion strains, locus YMR223W, strain ubp8, hits give low values 1.03 | S. cerevisiae deletion strains, locus YMR231W, strain pep5, hits give low values 0.98 | S. cerevisiae deletion strains, locus YMR307W, strain GAS1, hits give low values 0.923 | S. cerevisiae deletion strains, locus YNL067W, strain RPL9B, hits give low values 1.02 | S. cerevisiae deletion strains, locus YNL071W, strain lat1, hits give low values 0.996 | S. cerevisiae deletion strains, locus YNL183C, strain NPR1, hits give low values 0.973 | S. cerevisiae deletion strains, locus YNL209W, strain ssb2, hits give low values 0.989 | S. cerevisiae deletion strains, locus YNL233W, strain BNI4, hits give low values 1.02 | S. cerevisiae deletion strains, locus YNL248C, strain rpa49, hits give low values 0.94 | S. cerevisiae deletion strains, locus YNL250W, strain rad50, hits give low values 1.01 | S. cerevisiae deletion strains, locus YNL271C, strain bni1, hits give low values 1.02 | S. cerevisiae deletion strains, locus YNL298W, strain CLA4, hits give low values 1.01 | S. cerevisiae deletion strains, locus YNL307C, strain MCK1, hits give low values 1.02 | S. cerevisiae deletion strains, locus YNL322C, strain KRE1 (second series), hits give low values 0.947 | S. cerevisiae deletion strains, locus YNR049C, strain mso1, hits give low values 0.982 | S. cerevisiae deletion strains, locus YNR052C, strain pop2, hits give low values 1.02 | S. cerevisiae deletion strains, locus YOL012C, strain htz1 0.629 | S. cerevisiae deletion strains, locus YOL147C, strain pex11, hits give low values 1.01 | S. cerevisiae deletion strains, locus YOR001W, strain rrp6, hits give low values 1.02 | S. cerevisiae deletion strains, locus YOR061W, strain CKA2, hits give low values 1.02 | S. cerevisiae deletion strains, locus YOR069W, strain VPS5, hits give low values 1.02 | S. cerevisiae deletion strains, locus YOR070C, strain gyp1, hits give low values 0.984 | S. cerevisiae deletion strains, locus YOR080W, strain dia2, hits give low values 0.967 | S. cerevisiae deletion strains, locus YOR083W, strain WHI5, hits give low values 0.908 | S. cerevisiae deletion strains, locus YOR106W, strain vam3, hits give low values 0.937 | S. cerevisiae deletion strains, locus YOR136W, strain idh2, hits give low values 1.02 | S. cerevisiae deletion strains, locus YOR144C, strain elg1, hits give low values 1.02 | S. cerevisiae deletion strains, locus YOR184W, strain ser1, hits give low values 1.02 | S. cerevisiae deletion strains, locus YOR231W, strain MKK1, hits give low values 1.04 | S. cerevisiae deletion strains, locus YOR265W, strain rbl2, hits give low values 0.986 | S. cerevisiae deletion strains, locus YOR270C, strain vph1, hits give low values 1.05 | S. cerevisiae deletion strains, locus YOR290C, strain snf2, hits give low values 0.951 | S. cerevisiae deletion strains, locus YOR316C, strain cot1, hits give low values 1.02 | S. cerevisiae deletion strains, locus YPL051W, strain arl3, hits give low values 0.957 | S. cerevisiae deletion strains, locus YPL078C, strain atp4, hits give low values 0.963 | S. cerevisiae deletion strains, locus YPL106C, strain sse1, hits give low values 0.953 | S. cerevisiae deletion strains, locus YPL240C, strain hsp82, hits give low values 1 | S. cerevisiae deletion strains, locus YPL256C, strain CLN2, hits give low values 1.12 | S. cerevisiae deletion strains, locus YPR119W, strain clb2, hits give low values 1.02 | S. cerevisiae deletion strains, locus YPR141C, strain kar3, hits give low values 1.02 | S. cerevisiae deletion strains, locus YPR163C, strain tif3, hits give low values 1.02 | S. cerevisiae deletion strains, locus YPR167C, strain met16, hits give low values 1.02 | S. cerevisiae deletion strains, strain wtn01, hits give low values 1.02 | S. cerevisiae strains, strain wild type, hits give low values 1.01
